Among all 310,000 compounds or so, about 14,000 (4.5%) showed an effect of 50% or more. The effect is printed as a negative number. Many of the other results were omitted from the sample, so strong results are more common in it than they were.
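Also: peak tail current of the secondary pulse compared with the same well before compound.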

Chain of human ether-à-go-go-related gene (hERG) potassium channel (Q12809 whole entry, looked up): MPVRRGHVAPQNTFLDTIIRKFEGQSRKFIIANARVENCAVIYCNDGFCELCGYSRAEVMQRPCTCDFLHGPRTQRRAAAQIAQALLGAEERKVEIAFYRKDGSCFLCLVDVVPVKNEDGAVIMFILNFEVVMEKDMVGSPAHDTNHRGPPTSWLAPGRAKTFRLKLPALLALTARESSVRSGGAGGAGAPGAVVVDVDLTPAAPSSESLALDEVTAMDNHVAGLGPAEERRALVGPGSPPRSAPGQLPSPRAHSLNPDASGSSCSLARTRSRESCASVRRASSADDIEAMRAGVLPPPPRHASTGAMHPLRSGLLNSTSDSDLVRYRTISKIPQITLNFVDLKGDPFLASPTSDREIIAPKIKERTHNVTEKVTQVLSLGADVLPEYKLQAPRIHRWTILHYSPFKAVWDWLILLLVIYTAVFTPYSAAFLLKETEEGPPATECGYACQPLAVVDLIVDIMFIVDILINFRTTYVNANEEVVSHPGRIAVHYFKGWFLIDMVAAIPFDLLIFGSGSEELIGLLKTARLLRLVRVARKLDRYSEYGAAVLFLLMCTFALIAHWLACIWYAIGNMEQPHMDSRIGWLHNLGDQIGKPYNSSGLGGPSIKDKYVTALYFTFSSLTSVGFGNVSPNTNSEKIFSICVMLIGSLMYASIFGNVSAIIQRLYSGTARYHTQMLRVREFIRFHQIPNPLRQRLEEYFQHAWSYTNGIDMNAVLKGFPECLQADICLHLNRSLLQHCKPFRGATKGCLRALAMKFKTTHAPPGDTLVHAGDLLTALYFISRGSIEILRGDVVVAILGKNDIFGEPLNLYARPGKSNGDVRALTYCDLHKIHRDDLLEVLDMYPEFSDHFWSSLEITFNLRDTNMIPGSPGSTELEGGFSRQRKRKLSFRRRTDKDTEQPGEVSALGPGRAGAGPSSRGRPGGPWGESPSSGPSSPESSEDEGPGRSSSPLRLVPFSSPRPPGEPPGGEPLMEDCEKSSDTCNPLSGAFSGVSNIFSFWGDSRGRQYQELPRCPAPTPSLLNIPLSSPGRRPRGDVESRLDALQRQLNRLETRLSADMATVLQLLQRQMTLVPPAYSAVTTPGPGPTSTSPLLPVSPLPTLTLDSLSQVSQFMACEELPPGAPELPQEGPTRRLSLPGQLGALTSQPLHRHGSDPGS

This test addresses human ether-à-go-go-related gene (hERG) potassium channel (human, UniProt Q12809). The test can be described thus: primary screen, population patch clamp on CHO cells stably expressing hERG; higher = less effect of the substance.
Turning to `Cc1ccc(OCC(O)CNS(=O)(=O)c2ccccc2C(=O)N2CCCCC2)cc1` (stereo not shown), the “hERG current change (%, negative = inhibition) at 10uM” value is listed as -13.9%.

`CCN(C(=O)c1cc2c(=O)[nH]c3ccc(C)cc3c2s1)c1cccc(C)c1`: the “hERG current change (%, negative = inhibition) at 10uM” value is -0.235%. As to `COc1cccc(CCc2nnc(CCC(=O)NCCc3cccc(C)n3)o2)c1`, the “hERG current change (%, negative = inhibition) at 10uM” value is reported as 24.7%. `C=CCc1ccc(OC(=O)c2ccccc2)c(OC)c1`: the “hERG current change (%, negative = inhibition) at 10uM” value is recorded as 5.73%. As to `CCOP(=S)(OCC)C(O)CCCCCn1c(=O)c(F)cn(C2CCCO2)c1=O` (stereo not shown), the “hERG current change (%, negative = inhibition) at 10uM” value was -2.13%.

Regarding `Cc1ccc(Nc2nc(N)nc(CSc3nnnn3-c3ccccc3)n2)cc1`, the “hERG current change (%, negative = inhibition) at 10uM” value was 4.49%. For the compound `CN1CCN(CCCNCc2cn(CCC#N)c3ccccc23)CC1.O=C(O)C(=O)O`, the “hERG current change (%, negative = inhibition) at 10uM” value was found to be 9.43%. As for `CCCc1cc(=O)[nH]c(SCC(=O)NN(c2ccccc2)c2ccccc2)n1`, the “hERG current change (%, negative = inhibition) at 10uM” value came out at -1.04%.

Consider `CN(CC(=O)NCc1ccccc1)Cc1ccc(Cl)cc1`, for which the “hERG current change (%, negative = inhibition) at 10uM” value is -22.9%. Consider `COc1ccc(CN2CCC(n3nccc3NC(=O)C3CCCC3)CC2)c(OC)c1`, for which the “hERG current change (%, negative = inhibition) at 10uM” value is -73.2%. In the case of `COc1ccc(Br)cc1CNC(C)c1ccccc1` (stereo not shown), the “hERG current change (%, negative = inhibition) at 10uM” value worked out at -19.8%. The value for `Cc1ccc(C(C(=O)NC2CCCCC2)N(Cc2cccnc2)C(=O)C2COc3ccccc3O2)o1` (stereo not shown) was -59.7%; that for `N#Cc1cc2c(=O)n3ccccc3nc2n(CCCN2CCOCC2)c1=O` was -24.3%; that for `COc1cccc(C(=O)N2CCN(Cc3cccc(F)c3)CC2)c1.O=C(O)C(=O)O` was -7.48%. For the compound `CCN(CC(=O)NCc1ccc(Cl)cc1)C(=O)NCc1ccc(Cl)cc1`, the “hERG current change (%, negative = inhibition) at 10uM” value was found to be -48.4%. On to `COc1ccccc1NC(=O)N1CCC(c2nc3cc(C)c(C)cc3[nH]2)CC1`, for which the “hERG current change (%, negative = inhibition) at 10uM” value is reported as -53.3%. Regarding `O=C(CN1CCCN(S(=O)(=O)c2ccc(F)cc2)CC1)Nc1c(Cl)cccc1Cl`, the “hERG current change (%, negative = inhibition) at 10uM” value is on record as -27.1%. For `Cc1ccccc1NC(=O)CSc1nnc2ccc(-c3ccncc3)nn12`, the “hERG current change (%, negative = inhibition) at 10uM” value is -69.5%.

As for `CCCCN(CC)Cc1ccc(CNC(=S)Nc2ccc(C)cc2Cl)o1`, the “hERG current change (%, negative = inhibition) at 10uM” value is -32.1%. As for `CCN(CC(=O)NCc1ccc(Cl)cc1)C(=O)CSCC(=O)Nc1ccc(OC)cc1`, the “hERG current change (%, negative = inhibition) at 10uM” value is reported as -66.7%.

Consider `Cc1ccc(-c2nc(CN3CCCCC3)cc(CN3CCCCC3)c2O)cc1.Cl`, for which the “hERG current change (%, negative = inhibition) at 10uM” value was -62.5%. Consider `Clc1ccc(-c2cc(-c3nnc4n3CCCCC4)c3ccccc3n2)cc1`, for which the “hERG current change (%, negative = inhibition) at 10uM” value is -42.1%.

With `COc1ccc(-c2noc(CN(C(=O)c3cccs3)C(C)C)n2)cc1`, the “hERG current change (%, negative = inhibition) at 10uM” value is on record as -28.6%. With `CC(C)CNS(=O)(=O)c1ccc(OCC(=O)NCC2CCCO2)c(Cl)c1` (stereo not shown), the “hERG current change (%, negative = inhibition) at 10uM” value is -4.3%. The value for `CCOC(=O)c1cnc2ccc(C)cc2c1NCCN1CCOCC1.Cl` was -65.7%; that for `O=C(c1ccc(Cl)cc1)N1CCC(O)(CSc2ccc(Cl)cc2)CC1` was -44.4%. Consider `O=C(Nc1ccc(Oc2ccccc2)cc1)C1CCN(c2ncccn2)CC1`, for which the “hERG current change (%, negative = inhibition) at 10uM” value turned out to be 0.064%. With `CC(OC(=O)CSc1ccc([N+](=O)[O-])cc1)C(=O)NC1CC1` (stereo not shown), the “hERG current change (%, negative = inhibition) at 10uM” value is -14.7%. The value for `Nc1c2c(nc3c1CCCC3)CCCC2.O=C(O)c1cc[nH]c(=O)c1` was -10.1%; that for `O=C(NCCN1CCN(C(=O)c2ccc(F)cc2)CC1)C(=O)NCc1ccccc1` was -73.9%. In the case of `CC(=O)c1nn(-c2ccccc2)cc1C(=O)c1ccc(C)cc1`, the “hERG current change (%, negative = inhibition) at 10uM” value was 3.72%. Regarding `Cl.O.O=C1Cc2ccccc2Sc2c(OCCN3CCCCC3)cccc21`, the “hERG current change (%, negative = inhibition) at 10uM” value is recorded as -63.4%.

Take `CCOC(=O)CN1C(=O)SC(Nc2ccc(C)cc2)C1=O` (stereo not shown): the “hERG current change (%, negative = inhibition) at 10uM” value is on record as 27.1%.

Take `C=CCn1c(SCC(=O)NCC(c2ccccc2)N(C)C)nnc1C1CCCCC1` (stereo not shown): the “hERG current change (%, negative = inhibition) at 10uM” value is recorded as 8.62%. On to `COc1ccc(CC(=O)Nc2ccc(-c3csc(C)n3)cc2)cc1`, for which the “hERG current change (%, negative = inhibition) at 10uM” value is 7.89%. As for `CCN(CC)CCCNc1nc(-n2nc(C)cc2C)nc2sc3c(c12)CC(C)(C)OC3`, the “hERG current change (%, negative = inhibition) at 10uM” value is reported as -23%. `CCC(CC)C(=O)NCCc1ccc(OC)cc1`: the “hERG current change (%, negative = inhibition) at 10uM” value amounted to 17.8%. In the case of `COc1cccc(CN2CCN(C(=O)c3cc(-c4ccncc4)nc4ccc(C)cc34)CC2)c1`, the “hERG current change (%, negative = inhibition) at 10uM” value was -71%. On to `COc1ccc(CNC(=O)[C@H](C)N2C(=O)N3CCc4c([nH]c5ccc(OC)cc45)[C@@]3(C)C2=O)cc1`, for which the “hERG current change (%, negative = inhibition) at 10uM” value is 9.36%. Take `COCCNC(=O)c1sc2nc(-c3ccccc3)cn2c1C`: the “hERG current change (%, negative = inhibition) at 10uM” value stood at -11.5%.
